# Laboratory results from PubChem BioAssay (NCATS).
# Assay: qHTS profiling for inhibitors of Plasmodium falciparum (3D7) proliferation (AID 743322);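 further: infected erythrocytes exposed to compound for 72 h before lysis; 100% = DMSO vehicle wells and 0% = 0.29 µM artemisinin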
# Settings: P. falciparum 3D7 proliferation; at 28.7 µM (top of the series) unless noted
# How it was run: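 Erythrocytes infected with P. falciparum (0.3% parasitemia, 2.5% hematocrit) incubated with compounds 72 h at 37 C, 5% CO2. Lysis with saponin/Triton buffer containing SYBR Green I, overnight at room temperature in the dark; DNA fluorescence (485/535 nm) normalised to 0.29 uM artemisinin and DMSO.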
row,Structure (SMILES),remaining parasite growth % (stronger effect = lower value)
1,Cc1cccc(C)c1NC(=O)C(C)N (stereo unspecified),92.4% [at 9.63 µM]
2,CNCCC(Oc1ccccc1OC)c1ccccc1 (stereo unspecified),104%
3,CN(C)CC/C=C1\c2ccccc2COc2ccccc21,96.2% [at 9.63 µM]

# Assay: qHTS profiling for inhibitors of Plasmodium falciparum (DD2) proliferation (AID 743323)
# Settings: lower = more inhibition; at 28.7 µM (top of the series) unless noted
# How it was run: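 SYBR Green fluorescence (ex 485, em 535 nm) of lysed cultures gives parasite DNA content; wells normalized to artemisinin (0.29 uM) and DMSO controls. Infected red cells: 0.3% parasitemia, 2.5% hematocrit, 72 h, 37 C.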
row,Structure (SMILES),"activity, percent of control"
1,Cc1cccc(C)c1NC(=O)C(C)N (stereo unspecified),99.5% [at 9.63 µM]
2,CNCCC(Oc1ccccc1OC)c1ccccc1 (stereo unspecified),48%
3,CN(C)CC/C=C1\c2ccccc2COc2ccccc21,49.5% [at 9.63 µM]
